Records with an inconclusive call do not appear. Unmarked numbers belong to inactive results. Active and inactive are the calls of the source. The call rests on the fitted dose curve; in most records, active means well fitted curve in the direction sought with a large enough effect; inconclusive means small, poorly fitted or top-dose-only effect, or another doubt; inactive means no such curve, though single readings can be large; an effect the other way counts as inactive or inconclusive.

The target in the first assay is Aldehyde dehydrogenase, mitochondrial (Homo sapiens) (UniProt P05091). Kind of assay: qHTS for Inhibitors of the Aldehyde Dehydrogenase Family (ALDH2) Primary screen (AID 2061308).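 Further: plate controls were vehicle for no effect and reference inhibitor for full effect; nearly all actives have a fitted effect of over 55% in size.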 The settings on record: ALDH2 enzyme inhibition qHTS, 1536-well; series mostly up to 56 µM; activity change, negative = inhibition: at the top concentration. (Quantitative high-throughput screening tests each substance at several concentrations.)
For `Cc1cc(N[S+](=O)([O-])c2cc3c(cc2F)NC(=O)CC3)ccc1Br`, the “activity change, negative = inhibition” value was -9.66%.
On to `Cc1c(P(=S)(c2ccccc2)c2ccccc2)c2ccccc2n1Cc1ccccc1`, for which the “activity change, negative = inhibition” value was -4.31%.
On the same count and under the same terms, with `Cc1cc2c(s1)c1cnn(Cc3c(F)c(F)cc(F)c3F)c(=O)c1n2C` the figure was -3.35%; with `OC(c1ccccc1)(c1ccccc1)c1cnc2ccccn12`, 10.9%; with `Cc1cc(C)nc(NC(=S)N2CCN(c3ccc(Cl)cc3[N+](=O)[O-])CC2)c1`, -3.55%.
Still for that read-out and setting: the value for `COc1ccc(NS(=O)(=O)c2ccc(C)cc2)cc1C(=O)Nc1nc(-c2ccccc2)cs1` was 12.3%; that for `Cc1cc2c(s1)c1cnn(Cc3cccc(Br)c3)c(=O)c1n2C` was 5.38%.
Same read-out and setting: with `CC[C@H]1OC(=O)[C@H](C)[C@@H](O[C@H]2C[C@@](C)(OC)[C@@H](O)[C@H](C)O2)[C@H](C)[C@@H](O[C@@H]2O[C@H](C)C[C@H](N(C)C)[C@H]2O)[C@](C)(O)C[C@@H](C)/C(=N/OCOCCOC)[C@H](C)[C@@H](O)[C@]1(C)O` the figure was 50.5%.
`COc1cccc(CC(=O)Nc2nc(-c3ccc4c(c3)CCN4C(=O)c3ccccc3C)c(C)s2)c1`: the “activity change, negative = inhibition” value was 2.84%.
In the case of `COc1cccc(C2c3c(ncn(-c4ccc(C#N)cc4)c3=N)Oc3ccc4ccccc4c32)c1` (stereo not given), the “activity change, negative = inhibition” value is 1.03%.
On the same count and under the same terms, the value for `Cc1ccc(-c2ccc(=O)n(CCNCCc3ccccc3)n2)cc1` was -19.8%; that for `O=C1CCc2cc(S(=O)(=O)Nc3ccc4ccccc4c3)ccc2N1` was -3.1%; that for `Cc1csc(CNc2ncnc3ccc(-c4ccc5c(ccn5C)c4)cc23)c1` was 4.33%.
The same measure, in the same setting: the value for `COc1cc(-c2ccc3ncnc(NCc4nc(C)cs4)c3c2)cc(OC)c1OC` was -2.43%; that for `O=C(Nc1cccc(C(F)(F)F)c1)c1cccs1` was 7.65%; that for `N#Cc1ccc(Nc2nn3c(=O)c4ccccc4nc3s2)cc1` was 11.4%.
Still for that read-out and setting: with `N#Cc1ccc(CSc2nc3ncc(Br)cc3[nH]2)cc1` the figure was 20%; with `Cc1cc(C)nc(NC(=S)N2CCN(c3nncs3)CC2)c1`, -4.6%; with `O=S(=O)(c1ccc2c(c1)OCCO2)N1CCN(S(=O)(=O)c2ccco2)CC1`, 15.5%.
Take `COc1cccc(C2c3c(ncn(-c4ccccc4Br)c3=N)Oc3ccc4ccccc4c32)c1` (stereo not given): the “activity change, negative = inhibition” value was -9.52%.
Consider `COc1ccc(C2Nc3ccccc3C(=O)N2Cc2ccc(C)o2)cc1COc1c(C)cccc1C` (stereo not given), for which the “activity change, negative = inhibition” value was -10.1%.
Turning to `NC(=O)C1CCN(c2nc(-c3ccc4c(c3)CCO4)cs2)CC1`, the “activity change, negative = inhibition” value is 1.09%.
On the same count and under the same terms, with `O=S(=O)(c1cccc2ccccc12)n1ccc2ccc(N3CCN4CCCC4C3)cc21` (stereo not given) the figure was -11.1%; with `NCCCC[C@H](N)C(=O)Nc1ccc(Cl)cc1C(=O)c1ccc[nH]1`, -17.9%; with `Cn1nnnc1Sc1ncnc2scc(-c3cccc([N+](=O)[O-])c3)c12`, 2.1%.
On to `Cc1nc(NCc2ccccc2)c2nc(-c3ccccc3)n(C(C)CN(C)C)c2n1` (stereo not given), for which the “activity change, negative = inhibition” value is 12.8%.
For the compound `Cc1cc(C)nc(NC(=S)N2CCN(c3cc(Cl)cc(C(F)(F)F)c3)CC2)c1`, the Potency entry was “inactive”.
Take `Cc1ccccc1CSc1nc2ncc(Br)cc2[nH]1`: the “activity change, negative = inhibition” value was -7.48%.
Consider `C[C@@H]1O[C@@H](O[C@@H]2[C@@H](O)[C@H](O[C@H]3CC[C@@]4(C)C(CC[C@]5(C)C4CC=C4[C@@H]6CC(C)(C)CC[C@]6(C(=O)O[C@@H]6O[C@H](CO)[C@@H](O)[C@H](O)[C@H]6O)CC[C@]45C)C3(C)C)O[C@H](C(=O)O)[C@H]2O)[C@H](O)[C@H](O)[C@H]1O` (stereo not given in full), for which the “activity change, negative = inhibition” value was -3.98% [at 16.9 µM].
Same read-out and setting: the value for `FC(F)(F)c1cccc(N2CCN(C(=S)Nc3cccnc3)CC2)c1` was 6.15%.
Still for that read-out and setting: the value for `CSc1ccc(CNc2ncnc3ccc(-c4c(C)noc4C)cc23)cc1` was 0.858%; that for `C=C1C(=O)OC2CC(C)C(CCC(C)O)=CCC12` (stereo not given) was 2.67%.
For the compound `COc1cccc(C2c3c(ncn(-c4ccncc4)c3=N)Oc3ccc4ccccc4c32)c1` (stereo not given), the “activity change, negative = inhibition” value is 3.14%.
The same measure, in the same setting: with `CCNC(=O)c1ccc(-c2ccc3ncnc(NCc4nccs4)c3c2)o1` the figure was -0.933%; with `CN1CCN(c2nnc(NC(=O)Nc3ccc(Cl)c(Cl)c3)s2)CC1`, 6.1%; with `Cc1cc(NC(=O)Nc2nnc(C3CCCCC3)s2)ccc1Cl`, 0.662%.
Same read-out and setting: the value for `CC(NCc1ccc2c(c1)nc(NC(=O)c1ccc(-c3cn[nH]c3)s1)n2CC(C)(C)O)C(C)(C)C` (stereo not given) was 26.2%; that for `O=C1c2ccccc2C(=O)N1c1cccc(O)c1` was -0.55%.
Still for that read-out and setting: the value for `Cc1c(P(=S)(c2ccccc2)c2ccccc2)[n+]2ccccc2n1CC(=O)c1ccccc1` was 1.11%.
Take `COc1ccc(OC2=NS(=O)(=O)c3ccccc32)cc1`: the “activity change, negative = inhibition” value is -26.5%.

The next assay addresses Retinaldehyde dehydrogenase 3 (Homo sapiens) (UniProt P47895). Description: qHTS for Inhibitors of the Aldehyde Dehydrogenase Family (ALDH1A3) Primary screen (AID 2061315).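 Further: plate controls were DMSO vehicle for no effect and reference inhibitor for full effect.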 The settings on record: ALDH inhibition qHTS; series mostly up to 56 µM; activity change, negative = inhibition: at the top concentration.
Consider `Cc1cc(N[S+](=O)([O-])c2cc3c(cc2F)NC(=O)CC3)ccc1Br`, for which the “activity change, negative = inhibition” value is -0.905%.
Same read-out and setting: the value for `Cc1c(P(=S)(c2ccccc2)c2ccccc2)c2ccccc2n1Cc1ccccc1` was 7.11%; that for `Cc1cc2c(s1)c1cnn(Cc3c(F)c(F)cc(F)c3F)c(=O)c1n2C` was 0.233%.
Turning to `OC(c1ccccc1)(c1ccccc1)c1cnc2ccccn12`, the “activity change, negative = inhibition” value is 5.23%.
Still for that read-out and setting: the value for `Cc1cc(C)nc(NC(=S)N2CCN(c3ccc(Cl)cc3[N+](=O)[O-])CC2)c1` was 3.58%.
On the same count and under the same terms, with `COc1ccc(NS(=O)(=O)c2ccc(C)cc2)cc1C(=O)Nc1nc(-c2ccccc2)cs1` the figure was -6.47%.
Still for that read-out and setting: the value for `Cc1cc2c(s1)c1cnn(Cc3cccc(Br)c3)c(=O)c1n2C` was 2.93%; that for `CC[C@H]1OC(=O)[C@H](C)[C@@H](O[C@H]2C[C@@](C)(OC)[C@@H](O)[C@H](C)O2)[C@H](C)[C@@H](O[C@@H]2O[C@H](C)C[C@H](N(C)C)[C@H]2O)[C@](C)(O)C[C@@H](C)/C(=N/OCOCCOC)[C@H](C)[C@@H](O)[C@]1(C)O` was 14.1%; that for `COc1cccc(CC(=O)Nc2nc(-c3ccc4c(c3)CCN4C(=O)c3ccccc3C)c(C)s2)c1` was 8.02%.
For `COc1cccc(C2c3c(ncn(-c4ccc(C#N)cc4)c3=N)Oc3ccc4ccccc4c32)c1` (stereo not given), the “activity change, negative = inhibition” value is -3.09%.
On the same count and under the same terms, with `Cc1ccc(-c2ccc(=O)n(CCNCCc3ccccc3)n2)cc1` the figure was -10.1%; with `O=C1CCc2cc(S(=O)(=O)Nc3ccc4ccccc4c3)ccc2N1`, -1.97%.
Still for that read-out and setting: with `Cc1csc(CNc2ncnc3ccc(-c4ccc5c(ccn5C)c4)cc23)c1` the figure was -10%; with `COc1cc(-c2ccc3ncnc(NCc4nc(C)cs4)c3c2)cc(OC)c1OC`, -9.42%.
On the same count and under the same terms, the value for `O=C(Nc1cccc(C(F)(F)F)c1)c1cccs1` was -1.49%.
As to `N#Cc1ccc(Nc2nn3c(=O)c4ccccc4nc3s2)cc1`, the “activity change, negative = inhibition” value was 0.107%.
On the same count and under the same terms, with `N#Cc1ccc(CSc2nc3ncc(Br)cc3[nH]2)cc1` the figure was 8.15%; with `Cc1cc(C)nc(NC(=S)N2CCN(c3nncs3)CC2)c1`, -3.38%.
In the case of `O=S(=O)(c1ccc2c(c1)OCCO2)N1CCN(S(=O)(=O)c2ccco2)CC1`, the “activity change, negative = inhibition” value is 7.53%.
As for `COc1cccc(C2c3c(ncn(-c4ccccc4Br)c3=N)Oc3ccc4ccccc4c32)c1` (stereo not given), the “activity change, negative = inhibition” value was -3.95%.
Same read-out and setting: with `COc1ccc(C2Nc3ccccc3C(=O)N2Cc2ccc(C)o2)cc1COc1c(C)cccc1C` (stereo not given) the figure was -6.49%; with `NC(=O)C1CCN(c2nc(-c3ccc4c(c3)CCO4)cs2)CC1`, 26.5%; with `O=S(=O)(c1cccc2ccccc12)n1ccc2ccc(N3CCN4CCCC4C3)cc21` (stereo not given), -14.9%.
As for `NCCCC[C@H](N)C(=O)Nc1ccc(Cl)cc1C(=O)c1ccc[nH]1`, the “activity change, negative = inhibition” value is 9%.
On the same count and under the same terms, the value for `Cn1nnnc1Sc1ncnc2scc(-c3cccc([N+](=O)[O-])c3)c12` was -6.49%.
For the compound `Cc1nc(NCc2ccccc2)c2nc(-c3ccccc3)n(C(C)CN(C)C)c2n1` (stereo not given), the “activity change, negative = inhibition” value was 16.8%.
`Cc1cc(C)nc(NC(=S)N2CCN(c3cc(Cl)cc(C(F)(F)F)c3)CC2)c1`: the Potency result is “inactive”.
Turning to `Cc1ccccc1CSc1nc2ncc(Br)cc2[nH]1`, the “activity change, negative = inhibition” value was 1.54%.
With `C[C@@H]1O[C@@H](O[C@@H]2[C@@H](O)[C@H](O[C@H]3CC[C@@]4(C)C(CC[C@]5(C)C4CC=C4[C@@H]6CC(C)(C)CC[C@]6(C(=O)O[C@@H]6O[C@H](CO)[C@@H](O)[C@H](O)[C@H]6O)CC[C@]45C)C3(C)C)O[C@H](C(=O)O)[C@H]2O)[C@H](O)[C@H](O)[C@H]1O` (stereo not given in full), the “activity change, negative = inhibition” value was 5.88% [at 16.9 µM].
For the compound `FC(F)(F)c1cccc(N2CCN(C(=S)Nc3cccnc3)CC2)c1`, the “activity change, negative = inhibition” value was 9.6%.
Turning to `CSc1ccc(CNc2ncnc3ccc(-c4c(C)noc4C)cc23)cc1`, the “activity change, negative = inhibition” value was 9.34%.
The same measure, in the same setting: with `C=C1C(=O)OC2CC(C)C(CCC(C)O)=CCC12` (stereo not given) the figure was -26.7%.
As to `COc1cccc(C2c3c(ncn(-c4ccncc4)c3=N)Oc3ccc4ccccc4c32)c1` (stereo not given), the “activity change, negative = inhibition” value was 0.766%.
The same measure, in the same setting: the value for `CCNC(=O)c1ccc(-c2ccc3ncnc(NCc4nccs4)c3c2)o1` was -10.5%.
As to `CN1CCN(c2nnc(NC(=O)Nc3ccc(Cl)c(Cl)c3)s2)CC1`, the “activity change, negative = inhibition” value was -7.74%.
As for `Cc1cc(NC(=O)Nc2nnc(C3CCCCC3)s2)ccc1Cl`, the “activity change, negative = inhibition” value is 9.38%.
As for `CC(NCc1ccc2c(c1)nc(NC(=O)c1ccc(-c3cn[nH]c3)s1)n2CC(C)(C)O)C(C)(C)C` (stereo not given), the “activity change, negative = inhibition” value was 23.7%.
Same read-out and setting: with `O=C1c2ccccc2C(=O)N1c1cccc(O)c1` the figure was -7.45%.
Same read-out and setting: with `Cc1c(P(=S)(c2ccccc2)c2ccccc2)[n+]2ccccc2n1CC(=O)c1ccccc1` the figure was 12.6%.
Same read-out and setting: the value for `COc1ccc(OC2=NS(=O)(=O)c3ccccc32)cc1` was -21.9%.
